The source of these data is PubChem BioAssay.

Values without a mark were called inactive. No rule for the calls is given here.

The target of this test is Pantothenate synthetase (Mycobacterium tuberculosis (strain ATCC 25618 / H37Rv)) (UniProt P9WIL5). The experiment in a line: Recombinant Mtb pantothenate synthetase (PanC) inhibitors, coupled enzyme, confirmatory (AID 375).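 Also: 0% = full reaction with vehicle and 100% = no enzyme background.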 The following applies: coupled enzyme assay; at 10 µM, stronger effect = higher value.
Chain of Pantothenate synthetase (Mycobacterium tuberculosis (strain ATCC 25618 / H37Rv)) (P9WIL5 whole entry, looked up): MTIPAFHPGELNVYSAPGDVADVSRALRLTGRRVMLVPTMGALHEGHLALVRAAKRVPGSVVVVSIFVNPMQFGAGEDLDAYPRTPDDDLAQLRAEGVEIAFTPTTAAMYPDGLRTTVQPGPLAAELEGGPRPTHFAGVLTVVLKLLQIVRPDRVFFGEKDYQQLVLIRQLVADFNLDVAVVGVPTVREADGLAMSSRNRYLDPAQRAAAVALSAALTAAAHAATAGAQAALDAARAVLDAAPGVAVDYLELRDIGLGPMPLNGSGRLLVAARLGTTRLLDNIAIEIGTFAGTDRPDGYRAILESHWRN
As for `COc1ccccc1NCN1C(=O)CCC1=O`, the inhibition was 3%.

In the case of `COc1ccc(N2CCN(Cc3nc(-c4ccc(Cl)cc4Cl)no3)CC2)cc1`, the inhibition is 6%. Regarding `C=CCN1C(=O)CS/C1=C(\C#N)S(=O)(=O)c1ccc(C)cc1`, the inhibition was 0%. On to `O=C(c1ccc(CSCc2ccccc2F)o1)N1CCN(c2ccc(N3CCOCC3)nn2)CC1`, for which the inhibition was 0%. For `CCOc1ccccc1Nc1nc2ccccc2[nH]1` the value was 1%; for `CCOC(=O)c1c(NC(=O)OC)sc2c1CCC2`, 0%; for `O=C(CCn1c(=O)oc2ccccc21)NCCN1CCOCC1`, 4%.

Regarding `CC1CCCC(C(=O)OCc2ccccc2)N1` (stereo not drawn), the inhibition is 0%.

`CN(CCC#N)C(=O)COC(=O)c1ccc(Cl)c(S(N)(=O)=O)c1`: the inhibition was 0%. The value for `CCOC(=O)CNC(=O)Nc1ccccc1C(=O)OC` was 6%.

In the case of `Nc1ncnc2nc(SCCN3CCCCC3)[nH]c12`, the inhibition is 4%.

`COCCn1c(SCC(=O)Nc2nnc(C)s2)nnc1-c1ccncc1`: the inhibition was 7%. For `O=C1CCCc2c1cc(C(=O)NCCCN1CCOCC1)c(=O)n2-c1ccc(Cl)cc1`, the inhibition is 0%. Take `CC(=O)N(C(C)=O)c1ncc2c([nH]c3ccccc32)c1C#N`: the inhibition was 0%.

For the compound `COCCNC(=O)C(c1ccc(C)o1)N(C(=O)c1snc(C(N)=O)c1N)c1ccc(C)cc1` (stereo not drawn), the inhibition was 4%. Take `COc1ccccc1-n1c(C)nnc1SCC(N)=O`: the inhibition is 0%. The value for `Fc1ccccc1C(c1nnnn1Cc1ccc2c(c1)OCO2)N1CCN(Cc2ccccc2)CC1` (stereo not drawn) was 3%; that for `CCn1c(CSc2ncccn2)nnc1SCC(=O)N1c2ccccc2CC1C` (stereo not drawn) was 6%.

A word on the inhibition: it is the percentage by which the read-out fell short of the control.
